Most compounds without a hit are left out; they make up all but 2.3% or so of the library.
M1 PAM – positive allosteric modulators of human M1 muscarinic receptor | activation, % at 3 µM | CHO-K1 hM1, Fluo-8 calcium fluorescence, ACh EC20; 0% = ACh EC20, 100% = maximal ACh | 360,000 tested, 0.088% active; in the data active = activation above about 19%, passing the limit was not always enough
Target sequence (P11229 whole entry, looked up): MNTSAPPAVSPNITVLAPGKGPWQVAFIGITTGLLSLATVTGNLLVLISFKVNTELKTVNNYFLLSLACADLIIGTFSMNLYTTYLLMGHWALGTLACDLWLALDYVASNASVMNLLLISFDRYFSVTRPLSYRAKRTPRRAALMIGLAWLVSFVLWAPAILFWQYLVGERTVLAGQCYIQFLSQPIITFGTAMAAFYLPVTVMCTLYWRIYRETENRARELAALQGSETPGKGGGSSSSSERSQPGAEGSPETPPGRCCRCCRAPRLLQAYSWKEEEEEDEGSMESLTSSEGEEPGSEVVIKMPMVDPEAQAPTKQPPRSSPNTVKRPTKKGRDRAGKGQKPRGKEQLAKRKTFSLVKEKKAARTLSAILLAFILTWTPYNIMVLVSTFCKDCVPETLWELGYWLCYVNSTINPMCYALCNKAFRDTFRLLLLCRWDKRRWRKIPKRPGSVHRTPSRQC
CHO-K1 Ca ag – counter-screen for M1 agonists: effect in parental CHO-K1 cells; Fluo-8 calcium fluorescence; scaled to maximal ATP response, vehicle zero; activation, % at 3 µM; 360,000 tested, 0.48% active; AID 602248; in the data active = activation above about 15%;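 also: untransfected CHO-K1 host cells lacking M1 receptor as counterscreen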
CHO-K1 Ca PAM – counter-screen for M1 PAMs: effect in parental CHO-K1 cells | ATP EC20, Fluo-8 calcium fluorescence; 0% at ATP EC20, 100% at ATP max | activation, % at 3 µM | 360,000 tested, 0.02% active | AID 602247;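 active = activation above the run cutoff, the mean activation of all test compounds plus 3 SD, cut at about 40% in these data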;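 also: peak over basal fluorescence ratio in a 140 s read after ATP addition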
M1 antag – human CHRM1 antagonism. CHO-K1 hM1, Fluo-8 calcium fluorescence, ACh EC80 antagonist. inhibition, % at 3 µM. 360,000 tested, 1.3% active;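 active = percent inhibition above its own plate's cutoff, namely the mean of that plate's compound wells plus 3 SD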;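 also: peak over basal fluorescence ratio during 140 s after agonist addition; 0% = ACh EC80 plus DMSO and 100% = DMSO alone without agonist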
CHO-K1 Ca antag – M1 antagonist counterscreen hit in parental CHO-K1 cells | 360,000 tested, 0.6% active | AID 602250 | ATP-induced calcium, Fluo-8 fluorescence | inhibition, % at 3 µM;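 active = inhibition above a per-plate cutoff, the plate's mean sample inhibition plus 3 SD, cut at about 24% in these data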;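 also: 0% = DMSO plus EC80 ATP and 100% = DMSO alone without ATP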
M1 ag – activates human CHRM1 receptor | P11229 | 360,000 tested, 0.33% active | AID 588814 | activation, % at 3 µM | CHO-K1 hM1, Fluo-8 calcium fluorescence, agonist mode; 0% DMSO, 100% acetylcholine EC100;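 active = activation above the run's mean compound activation plus 3 SD, cut at about 16% in these data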;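 also: peak over basal fluorescence ratio within a 140 s kinetic read after compound addition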
Numbers without * were called inactive; . = no result shown.

SMILES | M1 PAM | CHO-K1 Ca ag | CHO-K1 Ca PAM | M1 antag | CHO-K1 Ca antag | M1 ag
O=C(CCc1nc(-c2ccccc2)no1)Nc1cccnc1 | 5 | 16* | 10 | -3 | -5 | -4
C=CCC[C@@H](Cc1ccc(F)cc1)C(=O)OC[C@H](Cc1c[nH]c2ccccc12)NC(=O)[C@@H](CC=C)CC(=O)NCCO | 5 | 18* | 2 | 1 | 8 | 1
C=CCN1C(=O)c2cccc3c(N4CCCCC4)ccc(c23)C1=O | -5 | 11 | 2 | 6 | 11 | 7
Cn1cnc(S(=O)(=O)NC2CCN(Cc3c(F)cccc3Cl)CC2)c1 | 0 | 1 | 7 | 1 | 9 | -3
C[N+]1(C)CCCC(OC(=O)C(O)(c2ccccc2)c2ccccc2)C1 (stereo not drawn) | -26 | 0 | -2 | 99* | 9 | -9
Cc1cc(N2CCN(c3ccccc3)CC2)n2ncnc2n1 | 9 | 2 | 13 | -6 | -8 | -2
Cc1ccc(-c2cnc(NCc3cc4c(cc3[N+](=O)[O-])OCO4)n2C)cc1C | 0 | 17* | 19 | -1 | -7 | -5
c1ccc(SC23CCCCN(CCC2)[C@]32CO2)cc1 (stereo partly drawn) | . | -1 | -1 | . | -4 | .
COc1ccc(CNS(=O)(=O)CCNC(=O)c2ccc(OC)cc2)cc1 | 6 | 0 | -12 | -2 | -6 | -3
CCC(=O)Nc1nnc(Cc2ccccc2)s1 | 3 | 2 | 14 | 0 | -4 | -6
CCCNC(=O)C1(C)CCCN(Cc2ccc(Oc3ccccc3)cc2)C1 (stereo not drawn) | -25 | 0 | 10 | 40* | 0 | -8
CC(C)c1ccc(NC(=O)CCNC(=O)N2CC(=O)Nc3ccccc32)cc1 | 7 | 1 | 22 | -20 | -16 | -3
CC12CCC(C(=O)NNC(=O)c3ccccc3)(OC1=O)C2(C)C (stereo not drawn) | 5 | 0 | -20 | -6 | 18 | -3
Cc1ccc(S(=O)(=O)N2CCOCC2)cc1NC(=O)COc1ccc(C(=O)c2ccccc2)cc1 | -20 | 16* | -6 | 37* | 5 | 1
COc1ccc(N)c2c1C(=O)c1ccccc1C2=O | 7 | 0 | -14 | -3 | 1 | -4
Cc1ccccc1-n1nnnc1SCC(=O)Nc1ccc(N2CCN(C)CC2)cc1 | -17 | 0 | -9 | 7 | -9 | -14
OC(CNCc1ccccc1)(c1ccccc1)c1ccccc1 | 3 | 15* | 20 | -1 | -17 | -5
Cc1cc(OC2CCCCC2)nc(NCc2ccccc2)n1 | 4 | 0 | -2 | -3 | 5 | -3
Cc1cccc(Nc2nc(NCCCN3CCOCC3)nc(N)c2[N+](=O)[O-])c1 | 4 | 3 | 23 | -6 | -26 | -8
Nc1nonc1-n1nnc(C(=O)N/N=C/c2ccc(F)cc2)c1-c1ccc2c(c1)OCO2 | 4 | 1 | 4 | -8 | -19 | 2
CCCSc1nnc(-c2ccccc2NC(=O)CC)c(=O)[nH]1 | 6 | 0 | -4 | 2 | 0 | -2
CCCc1cc(=O)oc2cc(OC(C)C(=O)NCC3CCC(C(=O)O)CC3)ccc12 (stereo not drawn) | -1 | 4 | -14 | -7 | 27* | -2
Cc1ccc(S(=O)(=O)n2cnc3cc([N+](=O)[O-])ccc32)c(C)c1C | -8 | 0 | -9 | 13 | 25* | -1
CN1CCCN(C(=O)c2c(F)cccc2Cl)CC1 | 3 | 0 | 11 | -1 | 2 | -6
COc1ccc(-n2nc(C(=O)NCC(=O)Nc3cc(OC)c(OC)c(OC)c3)c3ccccc3c2=O)cc1OC | -11 | 8 | 6 | 30* | 1 | 0
SMILES | M1 PAM | CHO-K1 Ca ag | CHO-K1 Ca PAM | M1 antag | CHO-K1 Ca antag | M1 ag
CCC(c1nnnn1C(C)(C)C)N1CCN(C/C=C/c2ccccc2)CC1 (stereo not drawn) | -2 | 1 | 8 | -17 | -13 | -5
Cc1ccccc1NC(=O)NC(C)(C)CC(C)(C)C | 2 | 19* | 13 | -9 | -12 | -1
Cc1nn(-c2ccccc2)cc1/C=N/NC(N)=S | 31* | 0 | 11 | -7 | 0 | 5
CCOC(=O)C1CCCN(C(=S)Nc2cccc(Cl)c2C)C1 (stereo not drawn) | -13 | 0 | 0 | 57* | 5 | 68*
Cc1cc(C)c(NS(=O)(=O)c2cccc3cccnc23)c(C)c1 | 2 | 0 | -15 | -3 | 27* | -3
CCN(C[C@H]1N[C@@](CC)(C(=O)OC)[C@H]2C(=O)N(C)C(=O)[C@@H]12)C(=O)COC | 5 | 0 | 9 | -3 | -16 | -3
COC(=O)C(CCSC)NC(=O)c1cc2c(n(-c3ccccc3)c1=O)CC(C)(C)CC2=O (stereo not drawn) | 3 | 0 | -14 | 6 | 27* | -3
Cc1ccc(S(=O)(=O)N2CCN(C(=O)CSCc3ccc(C(C)C)cc3)CC2)cc1 | 7 | 1 | -13 | -2 | -8 | 0
O=C(NC1CCCC1)c1cccc(S(=O)(=O)N2CCCC2)c1 | -7 | 0 | -24 | 28 | 11 | -6
O=C(Nc1nc(-c2ccccc2)cs1)c1ccc(N2CCOCC2)c([N+](=O)[O-])c1 | -18 | 12 | -2 | 37 | 25* | 0
COc1ccc(CNC(=O)COc2ccc(S(=O)(=O)N3CCOCC3)cc2)cc1 | 0 | 1 | -10 | 0 | -1 | -2
Clc1cccc(OCCN2CCCC2)c1 | 0 | 1 | -17 | -9 | 12 | -9
Cc1ccc(NC(=O)CSc2nnc(-c3cccnc3)s2)cc1 | 6 | 2 | 26 | -5 | -6 | -6
Oc1ccccc1N1CCN(C(=S)NCCc2ccccc2)CC1 | -13 | 3 | -16 | 13 | 28* | -2
COc1ccc(NC(=O)CCN2CCN(S(=O)(=O)c3ccc(Br)cc3)CC2)cc1 | 0 | 2 | 11 | 1 | -16 | 0
CC1(c2ccccc2)NC(=O)N(CC(=O)NCc2ccc3c(c2)OCO3)C1=O (stereo not drawn) | 8 | 1 | 7 | -4 | -8 | -4
O=C(NCc1ccccc1Cl)c1ccc2c(=O)n(CCCN3CCCC3=O)c(=S)[nH]c2c1 | 9 | -1 | -8 | 1 | 30* | -2
NC1=NC(c2ccc(Cl)cc2)C(C(=O)c2ccccc2)N1 (stereo not drawn) | 0 | 3 | 10 | 2 | -7 | -2
CCOC(=O)c1ccc(CNCc2ccccc2)cc1 | -24 | 0 | 7 | 52* | 4 | -12

Screening results from PubChem.
